This note sets out measurements from PubChem BioAssay (NCATS).

Each structure is given as a SMILES string. Where “and” joins values, the source holds several entries; their conditions need not be identical. Equal entries are not always repeated. Inconclusive results are not listed. Unmarked numbers belong to inactive results. Calls of active or inactive are those of the source. Calls come from the whole dose curve; as a rule, active = well fitted activation curve with a large enough effect; inconclusive = small, poorly fitted or top-dose-only effect; inactive = no such curve, though single readings can be large or run the other way.
Potency is the fitted concentration of half-maximal effect.

The target of this assay is Cellular tumor antigen p53 (Homo sapiens) (UniProt P04637). In words: Primary qHTS for small molecule compounds that upregulate eGFP-tagged delta133p53alpha (in N-terminal) cells. (AID 2060322).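 For activation: cells pre-induced with doxycycline then dosed without doxycycline; series mostly up to about 56 µM; 0% = DMSO vehicle and 100% = reference activator.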 Note: nearly all actives have a fitted effect of over 75% in size. The settings on record: NCI-H358 eGFP-delta133p53alpha fluorescence, 24 h; activation: active compounds read high. From the text: Assay Development and Screening Technology
Sequence of Cellular tumor antigen p53 (Homo sapiens) (P04637 whole entry, looked up): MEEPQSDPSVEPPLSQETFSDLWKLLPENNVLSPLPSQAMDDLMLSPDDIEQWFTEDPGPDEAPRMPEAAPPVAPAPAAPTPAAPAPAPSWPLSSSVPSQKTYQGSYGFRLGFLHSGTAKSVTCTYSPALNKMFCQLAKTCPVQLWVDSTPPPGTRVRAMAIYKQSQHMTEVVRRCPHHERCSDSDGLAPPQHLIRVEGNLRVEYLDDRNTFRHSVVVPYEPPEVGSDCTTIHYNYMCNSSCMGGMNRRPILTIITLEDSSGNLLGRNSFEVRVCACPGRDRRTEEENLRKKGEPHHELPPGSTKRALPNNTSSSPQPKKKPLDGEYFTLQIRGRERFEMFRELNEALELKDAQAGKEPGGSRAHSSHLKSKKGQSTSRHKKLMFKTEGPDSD
National Center for Advancing Translational Sciences (NCATS),
National Institute of Health (NIH), Rockville, Maryland
Cellular senescence (CS) is one of the hallmarks of aging and age-related diseases. Senescent cells are characterized by an irreversible growth arrest, an increase in senescence-associated beta-galactosidase (SA-beta-gal) activity and p16INK4a expression, an activation of the DNA damage response pathways, and the emergence of a senescence-associated secretory phenotype (SASP).
Delta133p53alpha, a human/primate-specific p53 protein isoform, delays or inhibits the induction of CS and SASP in various types of human cells, including progeria-derived fibroblasts, primary normal astrocytes, and CD8+ T lymphocytes. Induction of delta133p53alpha with small molecule compounds may provide therapeutic opportunities for inhibition of senescence/SASP-associated pathologies in progeria syndromes, astrocyte-mediated neuroprotection in neurodegenerative diseases, and possibly prevention and treatment of a wider range of senescence- and aging-associated diseases.
Here we report the development and validation of a cell-based quantitative high throughput screening (qHTS) assay in 1,536-well format. This qHTS assay uses the NCI-H358 cell line with doxycycline-inducible expression of enhanced green fluorescent protein (eGFP)-tagged delta133p53alpha, which allows efficient and highly quantitative measurement of the protein levels.
PROTOCOL TABLE (as described by Inglese J, Shamu CE and Guy RK. 2007)
SEQUENCE No. (e.g., 1, 2, 3, etc.); […] (e.g., Cells, Incubation, Reagent, etc.); VALUE; DESCRIPTION.
1; Cells; 4uL; 800 doxycycline treated cells / well in doxycycline-free media, 1536-well black, clear-bottom low base Aurora microplates.
2; Compounds; 23 nL; Kalypsis pin tool (Wako) equipped with 1536-well pin heads, 5-azacytidine positive control.
3; Incubation; 24 hr; 37C, 5% CO2; 95% relative humidity.
4; Aspiration; 1x; BioTek EL406 washer dispenser (Agilent).
5; Fixing; 3.5% paraformaldehyde, BioTek EL406 washer dispenser (Agilent).
6; Washing; 1x PBS; BioTek EL406 washer dispenser (Agilent).
7; Nuclei staining; 1:1000 dilution of Hoechst 33342 (Thermofisher), BioTek EL406 washer dispenser (Agilent).
8; Incubation; 20 min; in the dark at room temperature.
9; Washing; 2x, 1x PBS (ThermoFisher), BioTek EL406 washer dispenser (Agilent).
10; Reagent; 10 uL; 1x PBS per well, sealed with clear adhesive tape.
NOTES (numbers refer to sequence numbers above).
1. NCI-H358 cells expressing eGFP-tagged delta133p53alpha were grown in T75 culture flasks and treated with doxycycline for 24h, at 10 ng/ml for eGFP-D133p53a cells (N-terminal cell) and 100 ng/ml for D133p53a-eGFP cells (C-terminal cells). Cells were trypsinized, counted using a Counted 3 Automated Cell Counter (Thermo Fisher), and diluted to a concentration of 200,000 cells/ml. A Multidrop Combi Reagent Dispenser (ThermoFisher) was used to dispense 800 cells/well in […] of doxycycline-free media, into 1536-well black/clear bottom low base plates (AuroraMicroplates).
2. After plating cells, 23 nl of compound library, DMSO vehicle control or positive control (5-azacytidine) were transferred by Pin Tool (Wako). The plate map layout was the same for each plate: (column 1) non-doxycycline treated cells + DMSO vehicle control; (column 2) doxycycline treated cells + DMSO vehicle control baseline; (column 3) doxycycline treated cells + positive control 57.5 uM final concentration 5-azacytidine; (column 4) doxycycline treated cells + serial dilution of 5-azacytidine, 16-point 1:2 titration spanning 1.8 nM to […] final concentration; (columns 5-48) doxycycline treated cells + titration of library compounds.
3. Cells were incubated at 37 °C, 5 % CO2, 95% RH with breathable metal lid for 24h.
4-10. […] After two washes, 10 ul of 1X PBS (Thermo Fisher) was dispensed to each well. Clear adhesive plate seals (VWR) were applied and plates stored at 4 °C.
11. […]
For `COc1cc(OC)cc(-c2cc3cnc(N)nc3nc2NC(=O)NC(C)(C)C)c1`, the activation was 5.06%. With `CCC/C=C1\OC(=O)C2=C1CCC(O)C2O` (stereo not given), the activation was 12.2%. On to `CCC(C)(CN(C)C)OC(=O)c1ccccc1` (stereo not given), for which the activation was -10.9%. On to `CC(=O)OC/C(=C/C(=O)O)CC[C@@H]1C(C)=CC(=O)[C@@H]2C(C)(C)CCC[C@@]12C`, for which the activation is -23.7%. With `CC[N+](CC)(CC)CCOc1ccc(/C=C/c2ccccc2)cc1`, the activation was -19.2%. On the same count and under the same terms, under `CC(C)(C)NC(=O)[C@H]1CN(Cc2cccnc2)CCN1C[C@@H](O)C[C@@H](Cc1ccccc1)C(=O)N[C@H]1c2ccccc2C[C@H]1O` stands 18.3%. `OC[C@@H](O)[C@@H](O)[C@H](O)[C@@H](O)CO`: the activation is 6.34%.

As for `C=C(CO)C12OC1C1(C)C(=CC2=O)C(O)C(O)CC1C` (stereo not given), the activation was 17.9%.

`Clc1ccccc1C(c1ccccc1)(c1ccccc1)n1ccnc1`: the activation is -9.6% and -24.2%.

Consider `Oc1ccc(C2CCN(c3ccnc4ccccc34)CC2)cc1O`, for which the activation is 25.9%.

Take `CC(C)c1cc2c(c(O)c1O[C@@H]1O[C@H](CO)[C@@H](O)[C@H](O)[C@H]1O)CC1(O)CCC(O)C(C)(C)C1CC2` (stereo not given in full): the activation was -22.1%. On the same count and under the same terms, under `CC1CC=C2C1CC1(O)C(=O)CC2(C)C1(C)CO` (stereo not given) stands 3.82%; under `OC[C@H]1O[C@@H](Oc2cc(O)c3c(c2)O[C@@H](c2ccc(O)cc2)[C@H](O)C3)[C@H](O)[C@@H](O)[C@@H]1O`, 4.46%. In the case of `C=C1CC2(C(=O)O)CC1CCC2C1(C)CCCC2(C)C(=O)OC(O)C21` (stereo not given), the activation is -6.87%. In the case of `CCn1nc(C2CCN(C(=O)CCO)CC2)nc1-c1cnc(N)c(-c2nnc(C(C)(C)C)o2)n1`, the activation is 6.33%. For `COC(=O)[C@]1(C)CCC[C@@]2(C)C(=O)CC[C@H]3C(=O)C=C(CC[C@@H]21)C3O` (stereo not given in full), the activation is 1.53%.

On to `C[C@]12CC[C@@H]3c4ccc(O)cc4C[C@@H](CCCCCCCCCS(=O)CCCC(F)(F)C(F)(F)F)[C@H]3[C@H]1CC[C@H]2O` (stereo not given in full), for which the activation is -2.43%. Same read-out and setting: the value for `Fc1ccc([C@@H]2CCNC[C@H]2COc2ccc3c(c2)OCO3)cc1` was 28.5% and -0.566% and 41.3%. The same measure, in the same setting: the value for `CCc1ccc(C(=O)C(C)CN2CCCCC2)cc1` (stereo not given) was -5.86%; that for `CC1CCC2(C(=O)O)CCC3(C)C(=CCC4C5(C)CCC(O)C(C)(CO)C5CCC43C)C2C1(C)O` (stereo not given) was -0.893%. With `Cc1nc(C2CCCCC2)c(-c2ccc(S(N)(=O)=O)c(F)c2)o1`, the activation is 19.2%. Take `O=C(CCOCCOCCOCCOCCC(=O)Nc1c(I)cc(I)c(C(=O)O)c1I)Nc1c(I)cc(I)c(C(=O)O)c1I`: the activation is -9.21%. The same measure, in the same setting: the value for `O=C(Nc1ccc2[nH]ncc2c1)C1CCC1` was -2.43% and 6.33%.

With `C[C@]12CC[C@@H]3c4ccc(O[C@@H]5O[C@H](C(=O)O)[C@@H](O)[C@H](O)[C@H]5O)cc4CC[C@H]3[C@@H]1CCC2=O`, the activation is -7%. `CC(C)S(=O)(=O)NC[C@@H]1CC(c2ccc(N3CCCC3)c(F)c2)=NO1`: the activation is 0.333%. Same read-out and setting: under `CO[C@@H]1[C@H](N(C)C(=O)c2ccccc2)C[C@H]2O[C@]1(C)n1c3ccccc3c3c4c(c5c6ccccc6n2c5c31)C(=O)NC4` stands 25.1%.

With `CC(C)C(=O)OCc1cccc(OC(=O)[C@@H]2N3C(=O)[C@@H](NC(=O)Cc4ccccc4)[C@H]3SC2(C)C)c1`, the activation is -5.86%.

Consider `CC1=C(C(=O)O[C@@H]2O[C@H](COC3OCC(O)C(O)C3O)[C@@H](O)[C@H](O)[C@H]2O)C(C)(C)CCC1` (stereo not given in full), for which the activation is -13%. Same read-out and setting: the value for `CO[C@H]1C[C@@H]2CC[C@@H](C)[C@@](O)(O2)C(=O)C(=O)N2CCCC[C@@H]2C(=O)O[C@H]([C@H](C)C[C@@H]2CC[C@H](OCCO)[C@H](OC)C2)CC(=O)[C@H](C)C=C(C)[C@@H](O)[C@@H](OC)C(=O)[C@H](C)C[C@H](C)C=CC=CC=C1C` was 24.4%; that for `CCCc1ccc(OCC(=O)N(Cc2nc(-c3cccnc3)no2)C(C)C)cc1` was -11.5%; that for `C[C@@H]1C[C@H](O)/C=C/[C@H](O)[C@@H](O)CC(=O)O1` was -9.92%. On the same count and under the same terms, under `CC(C)c1noc(N2CCC(COc3ccc(-c4ccc(S(C)(=O)=O)cc4)nc3)CC2)n1` stands -0.134% and -12.9%; under `O=C1c2cccc(O)c2C(=O)c2c(O)cccc21`, -22.6%.

On to `CC(CC(C)O[C@@H]1O[C@H](CO)[C@@H](O)[C@H](O)[C@H]1O)OC(=O)/C=C/c1ccc(O)cc1` (stereo not given in full), for which the activation is 3.82%. In the case of `COC(=O)c1c(C)cc(OC(=O)c2c(C)cc(OC)cc2OC)cc1O[C@@H]1O[C@H](CO)[C@@H](O)[C@H](O)[C@H]1O`, the activation is -15.3%.

With `C=C1CC2[C@@]3(C)C=CC(=O)C(C)(C)C3=C(O)C(=O)[C@@]2(C)C2(C(=O)OC)C(=O)C(C)OC(=O)[C@@]12C` (stereo not given in full), the activation is -3.82%.

Take `O=C(Nc1ccc(Oc2ccc(Cl)cc2)c(Cl)c1)c1cc(I)cc(I)c1O`: the activation is -20.9%. Same read-out and setting: under `CC[C@H]1OC(=O)[C@H](C)C(=O)[C@H](C)[C@@H](OC2O[C@H](C)C[C@H](N(C)C)[C@H]2O)[C@@H](C)C[C@@H](C)C(=O)/C=C/[C@]1(C)O` (stereo not given in full) stands -4.58%. For the molecule `C/C1=C/CCC2=CC(OC2=O)C(C)(C)/C=C/C1=O` (stereo not given), the Potency is 4.26 µM (active). Turning to `C[C@@H]1O[C@@H](O[C@H]2[C@H](O[C@H]3[C@H](O[C@H]4CC[C@@]5(C)C(CC[C@]6(C)C5CC=C5[C@@H]7CC(C)(C)CC[C@]7(C(=O)O[C@@H]7O[C@H](CO)[C@@H](O[C@@H]8O[C@@H](C)[C@H](O)[C@@H](O)[C@H]8O)[C@H](O)[C@H]7O)CC[C@]56C)C4(C)C)OC[C@H](O)[C@@H]3O)O[C@H](CO)[C@@H](O)[C@@H]2O)[C@H](O)[C@H](O)[C@H]1O` (stereo not given in full), the activation was 7.14%.
